Values without a mark were called inactive. Results filed as inconclusive are left out. Calls of active or inactive are those of the source. Unless noted, calls follow the shape of the dose curve; as a rule, active = well fitted curve in either direction with a large enough effect (not every such curve was filed as active); inconclusive = small, poorly fitted or top-dose-only effect, or another doubt; inactive = flat fitted curve, though single readings scatter.
Tests used:
[1] = biological target: Lysosomal acid glucosylceramidase (Homo sapiens) (UniProt P04062); assay: Glucocerebrosidase-p2 (AID 348; in the data active = potency below about 10 µM; also: potency is read from the fitted curve at half-maximal effect); details: purified GBA, blue fluorogenic substrate, 40 min
Method in brief: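 Compounds titrated from 0.6 nM upwards against 0.2 nM enzyme in pH 5.9 citric acid/KH2PO4, taurocholate, tween-20; blue fluorogenic substrate 80 uM, 40 min room temperature, stopped and read Ex 365/Em 440 for AC50.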

[2] = AP1 Signaling Pathway (AID 357); details: ME-180 AP-1-bla reporter, EGF-induced, beta-lactamase ratio, 5 h; at 7.69 µM (top of the series) unless noted;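 also: ME-180 reporter cells stimulated with EGF at its EC50 level; % is scaled to controls: 0 for no effect and ±100 for the full control effect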
Method in brief: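 First, ME-180 AP-1-bla cells were cultured overnight at 37 °C in low-serum Opti-MEM. Next, titrated compounds with EC50 EGF were incubated 5 hours. Finally, CCF4 was added for 2.5 hours and the 460/530 nm ratio recorded.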

[3] = biological target: Cytochrome P450 1A2 (Homo sapiens) (UniProt P05177); assay: p450-cyp1a2 (AID 410; calls by dose curve; also: potency is read from the fitted curve at half-maximal effect;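 as to activity change, negative = inhibition: -100% = full effect of reference inhibitor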); details: recombinant CYP1A2, luciferin-ME demethylation, luminescence; series mostly up to 11.4 µM
Method in brief: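 Luminescent readout of luciferin formed from Luciferin-ME by human CYP1A2; data normalized against complete inhibition by 57 uM furafylline. Enzyme 20nM, substrate 100uM at Km, 100mM KPO4 buffer, 60 min reaction at room temperature.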

[4] = NFAT Signaling Pathway (AID 444); details: Jurkat NFAT-bla M1, carbachol, beta-lactamase ratio, 5 h; at 7.69 µM (top of the series) unless noted;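 also: carbachol stimulus at about its EC50 of 1 µM final; % is scaled to controls: 0 for no effect and ±100 for the full control effect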
Method in brief: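 Jurkat cells carrying an NFAT-driven β-lactamase reporter and co-transfected muscarinic M1 receptor were treated with compound plus carbachol (1 uM final, an EC50 level) for 5 h at 37 °C. CCF4 loading followed for 1 h at RT; 460/530 nm ratio gave %activity.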

[5] = Stat Signaling Pathway (AID 446); details: ME-180 SIE beta-lactamase reporter, IL-6 stimulated, 5 h; at 7.69 µM (top of the series) unless noted;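 also: ME-180 cervical cancer cells given 40 pM IL-6 alongside compound; SIE-controlled beta-lactamase reporter measured as 460/530 nm FRET emission ratio; % is scaled to controls: 0 for no effect and ±100 for the full control effect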
Method in brief: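 ME-180 cells carrying a SIE-driven beta-lactamase reporter are stimulated with 40 pM IL-6 for 5 h at 37C in the presence of compound. The 460/530 nm FRET substrate ratio is read after 2.5 h at RT. Data are normalised to 300 pM IL-6 and to 125 nM JAK inhibitor controls.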

[6] = biological target: Mitogen-activated protein kinase 10 (Mus musculus) (UniProt Q61831); assay: JNK3 AlphaScreen Assay (AID 530); details: JNK3 lysate, c-Jun phosphorylation; series mostly up to 57.1 µM;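 also: kinase came from lysate of stimulated human HepG2 cells; signal reports phosphorylation of biotinylated GST-cJun 1-79 at Ser73 with 10 µM ATP; % is scaled to controls: 0 for no effect and ±100 for the full control effect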
Method in brief: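 Inhibitors reduce antibody binding to phosphorylated biotin-cJun, lowering AlphaScreen luminescence. Lysates from HepG2 cells pre-activated by IL-1beta plus TNF-alpha supplied JNK3; compounds were titrated.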

[7] = biological target: 3',5'-cyclic-AMP phosphodiesterase 4B (Homo sapiens) (UniProt Q07343); assay: qHTS Assay for Inhibitors of PDE-IV (AID 607; active = well fitted activation curve with a large enough effect in the main read-out, with a control signal flat, not every such curve was filed as active; also: % of control where 0% means no effect); details: HEK293 ACTOne CNG channel cells, membrane potential fluorescence; series mostly up to 22.9 µM
Method in brief: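 HEK293 ACTOne cells with CNG channel (1000/well), endogenous PDE4; membrane potential dye, compounds up to 22.9 uM final. Fluorescence Ex 535/Em 590; RO 20-1724 (100 uM final) as reference.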

[8] = biological target: Cytochrome P450 2D6 (Homo sapiens) (UniProt P10635); assay: qHTS Assay for Inhibitors and Substrates of Cytochrome P450 2D6 (AID 891; active = well fitted curve in the direction sought with a large enough effect; an effect the other way counts as inactive or inconclusive; also: nearly all actives have a fitted effect of over 60% in size; also: potency is read from the fitted curve at half-maximal effect); details: recombinant CYP2D6, luciferin-ME EGE luminescence; series mostly up to 11.4 µM
Method in brief: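 Human CYP2D6 (5 nM) with 30 uM Luciferin-ME EGE (at Km) in 100 mM KPO4, compound preincubated 10 min, then NADPH regeneration system for 60 min at room temperature. Luciferin read by luminescence; normalized to 1.43 uM quinidine.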

[9] = biological target: Luciferin 4-monooxygenase (Photinus pyralis) (UniProt P08659); assay: Biochemical firefly luciferase enzyme assay for NPC (AID 624030; active = well fitted curve in the direction sought with a large enough effect; an effect the other way counts as inactive or inconclusive;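 also: purified P. pyralis luciferase at 10 nM with luciferin and ATP substrate; 0% = DMSO and -100% = full luciferase inhibition by PTC124 control; nearly all actives have a fitted effect of over 70% in size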); details: purified P. pyralis luciferase, luminescence, 5 min; series mostly up to 58.6 µM
Method in brief: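 Counter-screen for direct inhibition of the luciferase enzyme by approved-drug library compounds, run at 10 nM enzyme in 50 mM Tris acetate (final). Luminescence was read within 5 min of enzyme-buffer addition and normalized to PTC124 versus DMSO (0%).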

[10] = biological target: Glucocorticoid receptor (Homo sapiens) (UniProt P04150); assay: GR-GFP Redistribution (AID 450;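 active = compounds whose dose series gives a full or clear partial fitted curve of increased nuclear translocation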; also: potency is read from the fitted curve at half-maximal effect); details: U2OS GR-GFP nuclear translocation, laser cytometry, 2 h
[11] = biological target: Cytochrome P450 3A4 (Homo sapiens) (UniProt P08684); assay: qHTS Assay for Activators of Cytochrome P450 3A4 (AID 885; active = well fitted curve in the direction sought with a large enough effect; an effect the other way counts as inactive or inconclusive; also: nearly all actives have a fitted effect of over 65% in size); details: recombinant CYP3A4, Luciferin-PPXE luminescence, 60 min; series mostly up to 57.1 µM
Method in brief: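 Human CYP3A4 (20 nM) with Luciferin-PPXE at 25 uM (its KM) in 200 mM KPO4; 10 min compound preincubation, then NADPH regeneration and 60 min reaction at RT. Luciferin read by luminescence; normalized to 57 uM ketoconazole full inhibition.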

[12] = qHTS Assay for Identification of Small Molecule Agonists for Hypoxia Response Element Signaling Pathway (AID 914; active = well fitted activation curve with a large enough effect in the signal ratio, with a control signal flat, not every such curve was filed as active; the % refers to the signal ratio; also: % of control where 0% means no effect); details: ME-180 (cervical carcinoma) HRE-bla reporter, beta-lactamase ratio, CoCl2, 17 h; active compounds read high
Method in brief: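 HRE-bla ME-180 cells with beta-lactamase reporter under hypoxia response element, compounds with EC50 CoCl2 for 17 hours at 37 C. CCF4 substrate, 460nm/530nm emission ratio gave %Activity; AC50 from titration series.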

[13] = biological target: Glucocorticoid receptor (Homo sapiens) (UniProt P04150); assay: GR-EFC Redistribution (AID 451; calls by dose curve; also: potency is read from the fitted curve at half-maximal effect); details: CHO-K1 GR-EFC translocation, beta-gal luminescence, 2 h
Method in brief: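 CHO-K1 cells stably expressing nuclear-localized β-gal enzyme acceptor and GR fused C-terminally to the enzyme donor fragment; ligand-driven nuclear translocation restores β-gal by complementation. Compounds titrated up to 46 uM final, 2 h at 37 °C; luminescence read.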

[14] = biological target: Cytochrome P450 2C19 (Homo sapiens) (UniProt P33261); assay: qHTS Assay for Inhibitors and Substrates of Cytochrome P450 2C19 (AID 899; active = well fitted curve in the direction sought with a large enough effect; an effect the other way counts as inactive or inconclusive; also: nearly all actives have a fitted effect of over 60% in size; also: potency is read from the fitted curve at half-maximal effect); details: recombinant CYP2C19, luciferin-H EGE luminescence; series mostly up to 11.4 µM
Method in brief: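 NADPH-dependent conversion of Luciferin-H EGE (10uM, at KM) by 5nM enzyme in 50mM KPO4, 60 min at 37C following 10 min compound preincubation. Stopped with luciferin detection buffer; luminescence read after 20 min.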

Sequence of 3',5'-cyclic-AMP phosphodiesterase 4B (Homo sapiens) (Q07343 whole entry, looked up): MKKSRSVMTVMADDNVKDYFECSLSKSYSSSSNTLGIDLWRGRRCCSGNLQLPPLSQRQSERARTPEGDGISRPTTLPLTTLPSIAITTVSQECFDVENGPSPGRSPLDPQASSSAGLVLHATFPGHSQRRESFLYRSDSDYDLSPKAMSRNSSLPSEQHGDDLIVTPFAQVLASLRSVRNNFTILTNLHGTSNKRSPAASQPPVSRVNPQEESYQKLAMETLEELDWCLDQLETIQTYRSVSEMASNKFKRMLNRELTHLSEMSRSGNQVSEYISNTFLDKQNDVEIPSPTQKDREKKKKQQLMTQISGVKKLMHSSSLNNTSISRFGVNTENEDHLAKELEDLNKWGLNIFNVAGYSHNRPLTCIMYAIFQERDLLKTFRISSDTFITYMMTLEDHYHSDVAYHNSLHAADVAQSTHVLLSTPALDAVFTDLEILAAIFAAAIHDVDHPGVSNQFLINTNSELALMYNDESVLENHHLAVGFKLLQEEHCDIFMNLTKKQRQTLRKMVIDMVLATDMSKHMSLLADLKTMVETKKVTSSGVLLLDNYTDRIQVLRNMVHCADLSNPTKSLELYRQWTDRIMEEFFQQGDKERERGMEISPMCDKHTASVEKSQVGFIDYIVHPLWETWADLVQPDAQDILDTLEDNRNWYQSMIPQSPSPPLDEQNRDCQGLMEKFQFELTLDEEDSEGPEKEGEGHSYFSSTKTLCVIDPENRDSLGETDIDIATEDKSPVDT
Sequence of Lysosomal acid glucosylceramidase (Homo sapiens) (P04062 whole entry, looked up): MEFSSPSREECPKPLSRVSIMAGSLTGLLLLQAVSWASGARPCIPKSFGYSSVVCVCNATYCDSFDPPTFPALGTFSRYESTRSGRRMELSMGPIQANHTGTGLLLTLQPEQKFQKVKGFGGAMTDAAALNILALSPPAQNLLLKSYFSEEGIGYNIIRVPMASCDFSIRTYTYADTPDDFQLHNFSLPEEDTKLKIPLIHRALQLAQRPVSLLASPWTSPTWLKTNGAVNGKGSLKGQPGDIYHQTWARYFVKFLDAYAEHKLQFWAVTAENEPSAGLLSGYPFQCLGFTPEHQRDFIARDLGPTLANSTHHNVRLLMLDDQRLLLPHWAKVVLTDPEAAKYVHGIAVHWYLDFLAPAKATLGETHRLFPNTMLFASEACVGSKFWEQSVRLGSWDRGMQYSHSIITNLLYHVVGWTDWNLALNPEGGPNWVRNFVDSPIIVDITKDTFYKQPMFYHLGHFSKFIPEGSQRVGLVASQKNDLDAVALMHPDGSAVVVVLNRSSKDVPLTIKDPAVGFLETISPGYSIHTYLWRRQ
Sequence of Cytochrome P450 2D6 (Homo sapiens) (P10635 whole entry, looked up): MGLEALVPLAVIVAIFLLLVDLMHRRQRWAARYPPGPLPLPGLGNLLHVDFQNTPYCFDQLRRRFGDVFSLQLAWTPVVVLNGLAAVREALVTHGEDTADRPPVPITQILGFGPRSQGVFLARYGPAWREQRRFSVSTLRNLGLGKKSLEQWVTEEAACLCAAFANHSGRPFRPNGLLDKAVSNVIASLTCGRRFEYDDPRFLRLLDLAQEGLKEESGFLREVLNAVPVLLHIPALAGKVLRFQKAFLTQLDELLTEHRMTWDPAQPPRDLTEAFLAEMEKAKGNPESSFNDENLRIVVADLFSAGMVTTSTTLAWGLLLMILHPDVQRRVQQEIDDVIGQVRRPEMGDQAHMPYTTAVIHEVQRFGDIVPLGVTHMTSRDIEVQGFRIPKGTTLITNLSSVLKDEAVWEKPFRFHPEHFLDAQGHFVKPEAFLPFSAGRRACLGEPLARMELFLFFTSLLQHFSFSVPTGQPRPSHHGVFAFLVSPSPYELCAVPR
Sequence of Glucocorticoid receptor (Homo sapiens) (P04150 whole entry, looked up, the tested form may be a part): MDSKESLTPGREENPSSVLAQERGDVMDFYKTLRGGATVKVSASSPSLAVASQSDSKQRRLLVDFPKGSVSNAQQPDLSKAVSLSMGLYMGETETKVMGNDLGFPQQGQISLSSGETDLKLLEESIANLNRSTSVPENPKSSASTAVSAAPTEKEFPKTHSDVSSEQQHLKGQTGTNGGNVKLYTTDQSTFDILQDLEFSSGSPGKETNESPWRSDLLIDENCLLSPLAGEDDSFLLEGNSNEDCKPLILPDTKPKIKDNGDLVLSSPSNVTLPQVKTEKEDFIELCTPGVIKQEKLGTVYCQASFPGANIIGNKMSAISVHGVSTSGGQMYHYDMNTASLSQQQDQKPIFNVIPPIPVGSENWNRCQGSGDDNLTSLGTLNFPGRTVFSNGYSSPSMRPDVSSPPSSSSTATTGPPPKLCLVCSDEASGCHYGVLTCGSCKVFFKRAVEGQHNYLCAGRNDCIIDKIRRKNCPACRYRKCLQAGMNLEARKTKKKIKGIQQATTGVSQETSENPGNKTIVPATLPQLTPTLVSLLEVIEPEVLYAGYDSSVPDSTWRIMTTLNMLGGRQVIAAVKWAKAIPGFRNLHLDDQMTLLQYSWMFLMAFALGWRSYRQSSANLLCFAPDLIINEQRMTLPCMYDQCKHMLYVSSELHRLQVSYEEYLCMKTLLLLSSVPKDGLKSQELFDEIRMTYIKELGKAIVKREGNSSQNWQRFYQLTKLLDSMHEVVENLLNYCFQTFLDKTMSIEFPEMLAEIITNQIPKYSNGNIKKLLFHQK
Sequence of Cytochrome P450 1A2 (Homo sapiens) (P05177 whole entry, looked up): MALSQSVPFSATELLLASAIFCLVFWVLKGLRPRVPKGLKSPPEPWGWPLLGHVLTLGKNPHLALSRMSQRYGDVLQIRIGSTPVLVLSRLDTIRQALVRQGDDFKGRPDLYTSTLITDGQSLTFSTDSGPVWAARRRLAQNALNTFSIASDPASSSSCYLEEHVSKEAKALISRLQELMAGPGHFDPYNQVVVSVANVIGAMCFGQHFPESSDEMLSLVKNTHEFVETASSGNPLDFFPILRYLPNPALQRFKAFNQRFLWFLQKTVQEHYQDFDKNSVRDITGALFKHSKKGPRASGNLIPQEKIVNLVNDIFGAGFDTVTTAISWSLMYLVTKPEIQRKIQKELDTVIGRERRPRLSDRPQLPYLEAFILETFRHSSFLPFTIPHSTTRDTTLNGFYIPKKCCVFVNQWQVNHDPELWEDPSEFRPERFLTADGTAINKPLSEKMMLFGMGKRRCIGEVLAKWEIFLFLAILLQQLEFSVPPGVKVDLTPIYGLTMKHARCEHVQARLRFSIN
Sequence of Cytochrome P450 2C19 (Homo sapiens) (P33261 whole entry, looked up): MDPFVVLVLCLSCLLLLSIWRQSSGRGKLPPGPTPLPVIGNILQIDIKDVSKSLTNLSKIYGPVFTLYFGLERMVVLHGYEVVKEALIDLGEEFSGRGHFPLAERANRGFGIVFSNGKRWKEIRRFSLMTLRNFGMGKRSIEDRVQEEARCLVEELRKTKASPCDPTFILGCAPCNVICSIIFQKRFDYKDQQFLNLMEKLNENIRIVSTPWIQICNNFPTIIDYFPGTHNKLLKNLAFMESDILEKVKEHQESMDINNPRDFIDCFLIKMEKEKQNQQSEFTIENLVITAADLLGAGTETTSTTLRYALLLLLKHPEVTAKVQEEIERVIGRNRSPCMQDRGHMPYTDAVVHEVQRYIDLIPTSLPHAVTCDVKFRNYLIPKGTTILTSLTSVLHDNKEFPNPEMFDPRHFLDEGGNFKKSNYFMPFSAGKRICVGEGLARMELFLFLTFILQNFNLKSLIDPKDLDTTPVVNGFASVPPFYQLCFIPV
Sequence of Cytochrome P450 3A4 (Homo sapiens) (P08684 whole entry, looked up): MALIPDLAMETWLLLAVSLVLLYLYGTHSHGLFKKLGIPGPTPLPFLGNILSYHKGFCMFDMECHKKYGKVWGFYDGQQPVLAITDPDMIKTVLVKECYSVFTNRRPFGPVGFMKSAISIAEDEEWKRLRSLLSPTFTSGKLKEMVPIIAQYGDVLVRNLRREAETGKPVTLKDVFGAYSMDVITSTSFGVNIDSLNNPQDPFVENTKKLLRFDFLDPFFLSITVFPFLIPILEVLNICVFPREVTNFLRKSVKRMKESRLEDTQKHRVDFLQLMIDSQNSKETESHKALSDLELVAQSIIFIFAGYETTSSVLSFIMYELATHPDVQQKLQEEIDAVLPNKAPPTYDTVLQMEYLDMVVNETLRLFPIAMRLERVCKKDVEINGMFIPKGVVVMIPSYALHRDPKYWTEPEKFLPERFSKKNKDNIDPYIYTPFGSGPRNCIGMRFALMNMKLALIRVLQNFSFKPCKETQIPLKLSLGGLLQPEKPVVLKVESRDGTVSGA
Sequence of Luciferin 4-monooxygenase (Photinus pyralis) (P08659 whole entry, looked up): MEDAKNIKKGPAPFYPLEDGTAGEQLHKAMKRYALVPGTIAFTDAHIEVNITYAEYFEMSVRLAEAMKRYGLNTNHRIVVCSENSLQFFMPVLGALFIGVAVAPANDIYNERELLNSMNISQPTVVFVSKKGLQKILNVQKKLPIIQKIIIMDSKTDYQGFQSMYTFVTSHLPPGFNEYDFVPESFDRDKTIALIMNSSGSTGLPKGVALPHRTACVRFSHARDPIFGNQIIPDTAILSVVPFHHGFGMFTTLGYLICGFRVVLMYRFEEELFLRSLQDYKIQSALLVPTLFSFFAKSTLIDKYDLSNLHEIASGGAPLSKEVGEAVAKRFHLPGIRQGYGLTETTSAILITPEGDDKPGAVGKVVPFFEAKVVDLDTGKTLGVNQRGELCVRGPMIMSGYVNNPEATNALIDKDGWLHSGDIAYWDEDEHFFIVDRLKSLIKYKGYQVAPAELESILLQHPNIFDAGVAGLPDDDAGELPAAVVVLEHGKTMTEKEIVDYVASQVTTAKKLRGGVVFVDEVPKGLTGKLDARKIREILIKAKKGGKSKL

## c1ccc2c(c1)Sc1ccccc1N2C[C@H]1CN2CCC1CC2
[1]
  Potency: > 11.4 µM
[2]
  activity change, negative = inhibition: 24.9%
[3]
  Potency: inactive
[4]
  activity change, negative = inhibition: -73.4% (active)
[5]
  activity, negative = inhibition: 9.78%
[6]
  activity change, negative = inhibition: 3.89% [at 11.4 µM]
[7]
  outcome: inactive
[8]
  Potency: 398 nM (active)
[9]
  outcome: inactive

## C[C@H](CC(C#N)(c1ccccc1)c1ccccc1)N1CCCCC1
[1]
  Potency: > 11.4 µM
[2]
  activity change, negative = inhibition: 17%
[3]
  activity change, negative = inhibition: 7.1% [at 2.29 µM]
[5]
  activity, negative = inhibition: 2.01%
[10]
  Potency: > 46 µM
[6]
  activity change, negative = inhibition: 1.28% [at 11.4 µM]
[7]
  outcome: inactive
[11]
  activity change, positive = activation: -53% [at 11.4 µM]
[8]
  Potency: 2510 nM (active)
[12]
  activation: 4.33%

## Cc1cc[c]([Sb]2[O][C@H]([C@H](O)[C@H](O)C(=O)O)[C@@H](CO)[O]2)cc1
[1]
  Potency: > 11.4 µM
[2]
  activity change, negative = inhibition: 0.9%
[3]
  Potency: inactive
[4]
  activity change, negative = inhibition: -5.69%
[5]
  activity, negative = inhibition: 4.3%
[13]
  Potency: > 9.22 µM
[6]
  activity change, negative = inhibition: 0.865% [at 11.4 µM]
[7]
  outcome: inactive

## O=C(O)C[C@H]1NCc2cc3ccccc3nc21
[1]
  Potency: > 11.4 µM
[2]
  activity change, negative = inhibition: 2.39%
[3]
  activity change, negative = inhibition: -4.9% [at 2.29 µM]
[5]
  activity, negative = inhibition: 5.32%
[13]
  Potency: > 9.22 µM
[6]
  activity change, negative = inhibition: 1.75% [at 11.4 µM]
[7]
  outcome: inactive

## CC[C@H]1CN2CCc3cc(OC)c(OC)cc3[C@H]2C[C@@H]1C[C@H]1NCCc2c1[nH]c1ccc(O)cc21
[1]
  Potency: > 11.4 µM
[2]
  activity change, negative = inhibition: -118% (active)
[3]
  Potency: inactive
[6]
  activity change, negative = inhibition: -2.73% [at 11.4 µM]
[7]
  outcome: inactive

## O=S(=O)(O)/C(=C\c1ccccc1)c1ccccc1 (tested in a mixture with another compound)
[1]
  Potency: > 11.4 µM
[2]
  activity change, negative = inhibition: 4.77%
[3]
  activity change, negative = inhibition: -29% [at 2.29 µM]
[4]
  activity change, negative = inhibition: 11.5%
[5]
  activity, negative = inhibition: 7.2%
[6]
  activity change, negative = inhibition: 4.57% [at 11.4 µM]
[7]
  outcome: inactive

## CCOC(=O)[C@@H]1[C@@H]2c3ccccc3-c3ccccc3[C@H]2C[C@H]1O
[1]
  Potency: > 11.4 µM
[2]
  activity change, negative = inhibition: -11.4%
[3]
  Potency: 631 nM (active)
[4]
  activity change, negative = inhibition: 2.27%
[10]
  Potency: > 46 µM
[13]
  Potency: > 9.22 µM
[6]
  activity change, negative = inhibition: -2.11% [at 11.4 µM]
[7]
  outcome: inactive
[14]
  Potency: 2 µM (active)

## COc1cc2cc(c1Cl)N(C)C(=O)C[C@H](OC(=O)C(C)C)[C@]1(C)O[C@@H]1[C@@H](C)[C@H]1C[C@](O)(NC(=O)O1)[C@@H](OC)/C=C\C=C(\C)C2
[1]
  Potency: > 11.4 µM
[2]
  activity change, negative = inhibition: 23.1%
[3]
  Potency: inactive
[5]
  activity, negative = inhibition: 6.86%
[10]
  Potency: 0.278 µM (active)
[6]
  activity change, negative = inhibition: 2.93% [at 11.4 µM]
[7]
  outcome: inactive
[8]
  Potency: inactive
[14]
  Potency: inactive

## O=C(Oc1ccc(S(=O)(=O)F)cc1F)c1ccccc1Cl
[1]
  Potency: > 11.4 µM
[2]
  activity change, negative = inhibition: -4.95%
[4]
  activity change, negative = inhibition: 5.76%
[5]
  activity, negative = inhibition: -0.302%
[10]
  Potency: > 46 µM
[13]
  Potency: > 9.22 µM
[6]
  activity change, negative = inhibition: 2.49% [at 11.4 µM]
[7]
  outcome: inactive

## C[C@H](c1ccccc1)N1CCN([C@@H](C)c2ccccc2)CC1
[1]
  Potency: > 11.4 µM
[2]
  activity change, negative = inhibition: -6.57%
[3]
  activity change, negative = inhibition: -16% [at 2.29 µM]
[5]
  activity, negative = inhibition: -0.496%
[10]
  Potency: > 46 µM
[13]
  Potency: > 9.22 µM
[6]
  activity change, negative = inhibition: 1.95% [at 11.4 µM]
[7]
  outcome: inactive
[8]
  Potency: 63.1 nM (active)

## COc1cc2ccccc2c2cc([N+](=O)[O-])oc12
[1]
  Potency: > 11.4 µM
[2]
  activity change, negative = inhibition: 3.54%
[3]
  Potency: 126 nM (active)
[5]
  activity, negative = inhibition: 16.1%
[10]
  Potency: > 46 µM
[13]
  Potency: > 9.22 µM
[6]
  activity change, negative = inhibition: 16.5% [at 11.4 µM]
[7]
  outcome: inactive

## O=P(O)(O)c1ccccc1 (tested in a mixture with another compound)
[1]
  Potency: > 11.4 µM
[2]
  activity change, negative = inhibition: 2.76%
[3]
  Potency: inactive
[4]
  activity change, negative = inhibition: 5.01%
[5]
  activity, negative = inhibition: -0.661%
[6]
  activity change, negative = inhibition: 6.51% [at 11.4 µM]
[7]
  outcome: inactive
